Test results published in the supplement of paper PMC8728848.
This excerpt belongs to a sample that is enriched for the strongest signals.

How the values were obtained:
Assay in all cases: glycan array binding signal (z-score within array); higher = stronger binding
Conditions in all cases: glycan notation: IUPAC condensed, linker removed
[1] = molecular target: Fuc(a1-2)Gal(b1-3)GlcNAc(b1-3)Gal(b1-4)Glc
Summary of the method: (§1)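 Glycan array binding is given as a within-array Z-score, which can be read as non-binding when negative. The arrays, 3228 of them, came from the Consortium for Functional Glycomics database and were retained only where the protein sequence was available. Z-scores were averaged across arrays of the same protein sequence at different concentrations or buffers and across linkers.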

[2] = molecular target: Fuc(a1-2)Gal(b1-4)GlcNAc(b1-3)Gal(b1-4)GlcNAc(b1-2)Man(a1-3)[Fuc(a1-2)Gal(b1-4)GlcNAc(b1-3)Gal(b1-4)GlcNAc(b1-2)Man(a1-6)]Man(b1-4)GlcNAc(b1-4)GlcNAc
Summary of the method: as §1

[3] = molecular target: Fuc(a1-2)Gal3S(b1-4)GlcNAc
Summary of the method: as §1

[4] = molecular target: Fuc(a1-2)GlcNAc
Summary of the method: as §1

[5] = molecular target: Fuc(a1-2)[Gal(a1-3)]Gal(b1-4)GlcNAc(b1-3)GalNAc
Summary of the method: as §1

[6] = molecular target: Fuc(a1-2)[Gal(a1-3)]Gal(b1-4)GlcNAc(b1-3)[Fuc(a1-2)[Gal(a1-3)]Gal(b1-4)GlcNAc(b1-6)]GalNAc
Summary of the method: as §1

[7] = molecular target: Fuc(a1-2)[GalNAc(a1-3)]Gal(b1-3)GlcNAc(b1-6)GalNAc
Summary of the method: as §1

[8] = molecular target: Fuc(a1-2)[GalNAc(a1-3)]Gal(b1-4)[Fuc(a1-3)]GlcNAc
Summary of the method: as §1

[9] = molecular target: Fuc(a1-2)[GalNAc(b1-3)]Gal
Summary of the method: as §1

[10] = molecular target: Fuc(a1-3)[Gal3S(b1-4)]GlcNAc
Summary of the method: as §1

[11] = molecular target: Fuc(a1-3)[GalNAc(b1-4)]GlcNAc
Summary of the method: as §1

[12] = molecular target: Gal(a1-3)Gal(b1-4)[Fuc(a1-3)]GlcNAc(b1-2)Man(a1-3)[Gal(a1-3)Gal(b1-4)[Fuc(a1-3)]GlcNAc(b1-2)Man(a1-6)]Man(b1-4)GlcNAc(b1-4)GlcNAc
Summary of the method: as §1

[13] = molecular target: Gal(a1-4)Gal(b1-4)Gal
Summary of the method: as §1

[14] = molecular target: Gal(b1-2)Gal
Summary of the method: as §1

[15] = molecular target: Gal(b1-3)Gal
Summary of the method: as §1

[16] = molecular target: Gal(b1-3)Gal(b1-4)GlcNAc
Summary of the method: as §1

[17] = molecular target: Gal(b1-3)GalNAc
Summary of the method: as §1

[18] = molecular target: Gal(b1-3)GalNAc(b1-3)Gal
Summary of the method: as §1

[19] = molecular target: Gal(b1-3)GalNAc(b1-3)Gal(b1-4)Glc
Summary of the method: as §1

[20] = molecular target: Gal(b1-3)GalNAc(b1-4)Gal(b1-4)Glc
Summary of the method: as §1

[21] = molecular target: Gal(b1-3)GalNAc(b1-4)[Neu5Ac(a2-3)]Gal(b1-4)Glc
Summary of the method: as §1

[22] = molecular target: Gal(b1-3)[Neu5Ac(a2-6)]GalNAc
Summary of the method: as §1

[23] = molecular target: Gal(b1-4)GlcNAc(b1-2)Man(a1-6)[Man(a1-3)]Man(b1-4)GlcNAc(b1-4)GlcNAc
Summary of the method: as §1

[24] = molecular target: Gal(b1-4)GlcNAc(b1-3)Gal(b1-4)GlcNAc(b1-2)[Gal(b1-4)GlcNAc(b1-3)Gal(b1-4)GlcNAc(b1-6)]Man(a1-6)[Gal(b1-4)GlcNAc(b1-3)Gal(b1-4)GlcNAc(b1-2)Man(a1-3)]Man(b1-4)GlcNAc(b1-4)GlcNAc
Summary of the method: as §1

[25] = molecular target: Gal(b1-4)GlcNAc(b1-3)Gal(b1-4)GlcNAc(b1-2)[Gal(b1-4)GlcNAc(b1-3)Gal(b1-4)GlcNAc(b1-6)]Man(a1-6)[Gal(b1-4)GlcNAc(b1-3)Gal(b1-4)GlcNAc(b1-2)Man(a1-3)]Man(b1-4)GlcNAc(b1-4)[Fuc(a1-6)]GlcNAc
Summary of the method: as §1

[26] = molecular target: Gal(b1-4)GlcNAc(b1-3)Gal(b1-4)GlcNAc(b1-3)Gal(b1-4)GlcNAc(b1-2)[Gal(b1-4)GlcNAc(b1-3)Gal(b1-4)GlcNAc(b1-3)Gal(b1-4)GlcNAc(b1-6)]Man(a1-6)[Gal(b1-4)GlcNAc(b1-3)Gal(b1-4)GlcNAc(b1-3)Gal(b1-4)GlcNAc(b1-2)Man(a1-3)]Man(b1-4)GlcNAc(b1-4)[Fuc(a1-6)]GlcNAc
Summary of the method: as §1

[27] = molecular target: Gal(b1-4)GlcNAc(b1-3)Gal(b1-4)GlcNAc(b1-3)Gal(b1-4)GlcNAc(b1-3)Gal(b1-4)GlcNAc(b1-3)Gal(b1-4)GlcNAc(b1-3)Gal(b1-4)GlcNAc(b1-2)Man(a1-3)[Gal(b1-4)GlcNAc(b1-3)Gal(b1-4)GlcNAc(b1-3)Gal(b1-4)GlcNAc(b1-3)Gal(b1-4)GlcNAc(b1-3)Gal(b1-4)GlcNAc(b1-3)Gal(b1-4)GlcNAc(b1-2)Man(a1-6)]Man(b1-4)GlcNAc(b1-4)GlcNAc
Summary of the method: as §1

[28] = molecular target: Gal(b1-4)GlcNAc(b1-6)Gal(b1-4)GlcNAc
Summary of the method: as §1

[29] = molecular target: Gal(b1-4)GlcNAc(b1-6)[Gal(b1-3)]GalNAc
Summary of the method: as §1

B1: Epa1-NP (Candida glabrata), Q6VBJ0 (protein)
chain: MILNPALFLNKCVCIYTTLILLLLTNGGYATSSNDISLASKDPTTFPLGCSPDITTPKKGLSMELYSYDFRKKGSYPCWDAAYLDPNYPRTGYKSHRLLAKVDGVTGNINFYYHATKGCTPQLGHLPASYNYPKPLTMTNFTMLLYGYFRPKVTGFHTFTISADDLLFVNFGAGNAFDCCRRDSSADHFGNYQAYAIWGSKTAKDELTVHLDAGVYYPIRLFYNNREYDGALSFTFKTESNENTVSDFSEYFFSLDDTEEGCPGLISYDSSCASVKTSKIIGIDYHTETPNENLVPITKTIYHLGIPCTGTTTTPLCGSGFYDPLANKCVTINTSSTSSVTKTTSHTTSKEVSFHSSISSQKTLIPKSIPSPYGPIKSQSIPTEMETSSEISSSEYAFSDVISTPSHSPYTKKHSSLNSSSYTSTVIHSLTSYSISQGIFSTSLSEQNITSKSSTDKFSTATSMSNNITQSSIIISQFSTNNENYTTTSMHTSSDKISTETLNNSISTTTSILFSNSSTILKNNTTIISSDKDTHYHPVNPTIVCSTNKTEIICASITQPSISNSNNHWSSSVLKFNSTTVRSTLPSSAGSNETSINVPFSSSTESNTSTSSTSTSNSKMVRSTLPSSAGSNETSISVPFSSSTESNTSTSSTSTSNSKMVRSTLPSSAGSNETSINVPFSSSTESNTSTSSTSTSNSKTVRSTPFSSAGIIMTSLSQRNNKSASSYASSNSKCYNTADSCRKVHSTPSYLLTSSYTSEGVDYDCSLVSTKLKINDTNCVNNKHTTKSCLKTSVTTTIPTLEIKTARKSSSNTIGLHSYPTSSPNKSISSAPIIGYISSFKTIKTASPSYQTSDLTTITTITSLNNPGSTAVENTHESNDKSRKTSSNDISSKHSVIKETKDAVESSNKSHQTNTLKCSSIIIASSSHNSYESLGGTTLTLTLSKVYSPQNNDTLPFLEISEVNPSRTVLPESSKMMQYLTSTEERNKTARNTIATNIVSISTFHFEGEGNAIRMGYTQLLLMLIGIIVMNIGT
[1]
  glycan array binding signal (z-score): -0.296
[2]
  glycan array binding signal (z-score): -0.277
[3]
  glycan array binding signal (z-score): -0.26
[4]
  glycan array binding signal (z-score): -0.542
[5]
  glycan array binding signal (z-score): -0.269
[6]
  glycan array binding signal (z-score): -0.281
[7]
  glycan array binding signal (z-score): -0.291
[8]
  glycan array binding signal (z-score): -0.283
[9]
  glycan array binding signal (z-score): -0.272
[10]
  glycan array binding signal (z-score): -0.341
[11]
  glycan array binding signal (z-score): -0.265
[12]
  glycan array binding signal (z-score): -0.174
[13]
  glycan array binding signal (z-score): 0.374
[14]
  glycan array binding signal (z-score): 0.199
[15]
  glycan array binding signal (z-score): 2.9
[16]
  glycan array binding signal (z-score): 5
[17]
  glycan array binding signal (z-score): 2.56
[18]
  glycan array binding signal (z-score): 2.91
[19]
  glycan array binding signal (z-score): 1.31
[20]
  glycan array binding signal (z-score): 8.65
[21]
  glycan array binding signal (z-score): 2.27
[22]
  glycan array binding signal (z-score): 5.06
[23]
  glycan array binding signal (z-score): -0.225
[24]
  glycan array binding signal (z-score): 1.54
[25]
  glycan array binding signal (z-score): 2.48
[26]
  glycan array binding signal (z-score): 2.81
[27]
  glycan array binding signal (z-score): 1.3
[28]
  glycan array binding signal (z-score): 2.34
[29]
  glycan array binding signal (z-score): 2.73
